Source: the supplement of paper PMC6555819

Key:
Experiment in all cases: PBM binding z-score (relative to random genomic background probes); higher = stronger binding; sequences stand for … in GC…GCGATTGACAGCGTAGAATGAAGG
[1] = tested on: RARb homodimer (NR concentration 270 nM)
How it was run: (§1)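 Scanned fluorescence from custom Agilent 4×180K protein-binding microarrays was regression-normalized. Binding z-scores use random background probes as reference. Ligand-free nuclear receptor dimers were incubated on the arrays for 1 h and detected with antibodies against each partner (one per run).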

[2] = tested on: RARg:RXRa (NR concentration 270 nM, RXRa partner concentration 90 nM)
How it was run: as §1

[3] = tested on: RARg homodimer (NR concentration 270 nM)
How it was run: as §1

[4] = tested on: RXRa DBDmut IVT, anti-RXR (DBD mutation: RXRa K156A/R161A, NR concentration 90 nM)
How it was run: as §1

[5] = tested on: RXRa homodimer (NR concentration 180 nM)
How it was run: as §1

[6] = tested on: THRa:RXRa (NR concentration 90 nM, RXRa partner concentration 90 nM)
How it was run: as §1

[7] = tested on: THRa homodimer (NR concentration 90 nM)
How it was run: as §1

[8] = tested on: VDR homodimer (NR concentration 270 nM)
How it was run: as §1

| Sequence | PBM binding z-score [1] | PBM binding z-score [2] | PBM binding z-score [3] | PBM binding z-score [4] | PBM binding z-score [5] | PBM binding z-score [6] | PBM binding z-score [7] | PBM binding z-score [8] |
| --- | --- | --- | --- | --- | --- | --- | --- | --- |
| TCTCGGAGGACACGAAGGCCAGAGCTTTCCAGAG | 1 | 0.605 | 1.84 | 0.482 | 0.00493 | 1.43 | 0.215 | -0.212 |
| CTCGAAAGGTCGGATGAGGTGAGTATACGGATAA | 2.69 | 3.2 | 3.26 | 0.982 | 2.94 | 5.16 | 1.3 | 0.327 |
| CCTAGCAGGCAAGGGTCACTCAAGCATTTCGCTT | 3.46 | 4.12 | 3.63 | 0.602 | 4.6 | 2.36 | -0.309 | 0.817 |
| GATACAGGGTCAGCAAGAGGCCAGAGTATGGAAA | 3.45 | 6.61 | 4.76 | 1.16 | 4.52 | 3.21 | 0.361 | 0.548 |
| TCTAGCAGGCCAGAGGGTCACACAAGAGGTACGG | 3.1 | 3.52 | 3.05 | 0.175 | 4 | 2.25 | 0.165 | 0.773 |
| CCTCGGAGGACAACAGGAGGTCAGAGTTGCCAGA | 3.77 | 3.42 | 3.26 | 0.349 | 2 | 3.08 | 1.6 | 1.5 |
| ACTATTAGTAGACTTAGGGCAACCGATACGACGC | 0.674 | 0.363 | 0.941 | 0.409 | 0.292 | 0.596 | 0.558 | 0.227 |
| GTACCAAAGTGAATAGGTCGTTGATGAGTAGGCG | 0.226 | 0.205 | 0.383 | -0.282 | 0.584 | -0.048 | -0.733 | -0.0624 |
| TCTGGTAGATCAAGCAGGTTAAGAAAGCCTGAGT | -0.182 | -0.3 | -0.211 | 0.0546 | 0.202 | -0.00478 | -0.796 | 0.261 |
| ATCTCTAGGTAAGACTGAGTTCAGTGAAGAACGC | 1.05 | 0.569 | 0.377 | 1.38 | 0.265 | 1.25 | 0.797 | 3.47 |
| CGGACTGGGGCAGAAAGGTTACCATACCATCCGG | 2.51 | 1.79 | 1.69 | -0.693 | 1.85 | 1.29 | -0.00516 | 0.148 |
| AGTCAAAGTTCAATAGGTAACGTAAGATTCAGCT | 3.98 | 5.19 | 5.37 | 4.02 | 3.85 | 1.72 | 0.00177 | 3.4 |
| ATCTCTAGATAAAGATAGTTCAGTGAATGCAAAT | 0.48 | 0.16 | 0.499 | -0.299 | 0.282 | 0.263 | -0.124 | 0.668 |
| TAGCCTAGGTCATTCAGGGACCAGTATAGAAAGC | 2.63 | 3.94 | 4.11 | 1.43 | 2.72 | 4.26 | 0.615 | 1.19 |
| GGAACGAGGGCTAGTTGATAGCAGAGTTTGATGG | -0.317 | -0.308 | -0.0732 | 0.278 | -0.467 | -0.749 | -1.03 | -0.367 |
| TGTCAAAGTTCAAAGGTAACGTAAGTATCCACAC | 3.82 | 6.28 | 6.19 | 4.36 | 7.27 | 3.53 | 0.176 | 4.04 |
| TCTAGTAGATCAAGCAGGTTAAGAAAGCCTGAGT | -0.158 | -0.256 | -0.373 | 0.554 | 0.16 | 0.0974 | -0.707 | -0.397 |
| ACTATTAGTTGAGACGAGGGCAGCCGATAGGTTG | 0.756 | 0.374 | 0.715 | 0.298 | 0.449 | 2.02 | 0.0606 | 0.189 |
| TCTAATAGTTGAAGGGCAACCGACGAGTCCGTTT | 1.24 | 0.639 | 0.887 | 1.7 | 0.869 | 0.0071 | -0.423 | 1.41 |
